The values below come from PubChem BioAssay (EPA / NIEHS).

Structures are written as SMILES. Active and inactive are the calls of the source. Rule for the calls: active = hit-call score of the fitted dose curve at least 0.9, where 1 is the maximum; inconclusive = response in the unintended direction; inactive = score below 0.9.

A short description of the experiment: LTEA_HepaRG_LDH_cytotoxicity: Cytotoxicity Assessment in the Life Technologies and Expression Analysis (LTEA) Assay (AID 2283563). The method, then:
LTEA_HepaRG is a cell based, multiplexed-readout assay that uses HepaRG, a human liver cell line, with measurements taken at 48 hours after chemical dosing on a 96-well plate.LTEA_HepaRG_LDH_cytotoxicity is one of 102 assay component(s) measured in the LTEA HepaRG cell culture assay. It is a marker of cell viability / cytotoxicity.Data from the assay component LTEA_HepaRG_LDH_cytotoxicity was analyzed into 1 endpoint. This assay endpoint, LTEA_HepaRG_LDH_cytotoxicity, was analyzed in the positive fitting direction relative to DMSO as the negative control and baseline of activity. Using a type of inducible reporter, measures of mRNA induction for loss-of-signal activity can be used to understand cell death. To generalize the intended target to other relatable targets, this assay endpoint is annotated to the cell cycle intended target family, where the subfamily is proliferation.
A total of 1060 chemcials from the ToxCast library were tested in eight-point concentration-response experiments. Cell culture and cytotoxicity assays were conducted at Thermo Fisher Scientific's Custom Services facility (Madison, WI). A single lot of human HepaRG cells (Thermo Fisher Scientific, Frederick, MD) was used for the cell culture experiments. 96-well format collagen type I coated plates of human HepaRG cells were prepared using established methods. Briefly, cryopreserved HepaRG cells were thawed, plated at a density of approximately 100,000 cells/well in HepaRG Thaw, Plate, and General Purpose media (HPRG770, Thermo Fisher Scientific), and incubated for 48 hours. 0.5% DMSO was selected as vehicle control to balance the requisite need of DMSO in HepaRG cultures to maintain differentiation (for example, baseline metabolism, proportions of hepatocytes vs. cholangiocytes), while enabling further hepatic receptor pathway activation (for example, PXR and CAR) in response to chemical exposure. 48 hours after plating, the culture medium was replaced with HepaRG Serum-Free Incudtion Media. Cells were exposed to each test chemical in duplicate and maintained in CO2 incubators for another 48 hours. Chemical plates were thawed to room temperature and 200x concentrations of treatment groups were prepared. 8-point conentration-reponse curves were made with the highest exposure at 100 uM, followed by half-log dilutions, all in 0.5% DMSO. Each test plate contained variouse controls, induction positive controls (1mM phenobarbital), cytotoxicity positive controls ([…] aflatoxin B1), vehicle controls (0.5% DMSO), and total lysis controls (0.5% DMSO). Cell morphology images were taken using an Essen IncuCyte FLR automated microscope, with six 96-well plates imaged in about 24 minutes. Images were captured and exported and JPEG files. Spent culture media was transfered to black-well plates for the LDH assay, and remaining media was sorted at -80 C for later use. Cells were treated with RLT buffer and frozen until shipped for gene expression analysis. Total RNA was isolated from the cell suspension in 75 uL of Buffer RLT (Qiagen, Germantown, MD 20874) by Quintiles/Expression Analysis (Durham, NC) using a custom isolation procedure. Total RNA from each plate well was transferred to a preamplification plate. Fluidigm's 96.96 Dynamic ArrayTM (Fluidigm, Amsterdam, the Netherlands) technology was used for gene expression analyses by quantitative reverse transcription polymerase chain reaction (qRT-PCR, performed by Quintiles/Expression Analysis, Durham, NC)89. Standard TaqManTM Assays (Applied Biosystems/ThermoFisher Scientific, Foster City, CA) were used to assess the expression of 93 genes selected based on their selectivity and sensitivity to important hepatic receptors known to be modulated by environmental chemicals; importance in human hepatocyte functionality; and hepatotoxicity. […]
Take `NC(=O)Cn1c(=O)cc(CCN2CCN(c3nccc4sccc34)CC2)c2ccc(F)cc21`: the molecule was called inactive.

As for `C=CCc1ccc(O)c(OC)c1`, the molecule was classed as inactive.

As to `O=[N+]([O-])C(CO)(CO)CO`, the outcome was inactive.

Take `COc1ccc(C)cc1N`: the molecule was classed as inactive.

For `CCCCCCCCCCCCCCCC`, the call was inactive.

The term AC50 denotes the midpoint of the concentration-response curve, whichever way the signal moves. In the case of `COc1ccc(S(=O)(=O)N2C(=O)[C@@](c3ccccc3OC)(N3C[C@H](O)C[C@H]3C(=O)N(C)C)c3cc(Cl)ccc32)c(OC)c1`, the AC50 is 79.5 µM (active).

On to `Cc1nc(-c2ccc3c(c2)CCN(CCC2CCC(NC(=O)/C=C/c4ccc(F)cc4)CC2)CC3)no1` (stereo not given), for which the outcome was inactive.

As to `Clc1cc(Cl)c(Cl)cc1Cl`, the result was inactive.

On to `CC(C)(C)c1cc(O)c(C(C)(C)C)cc1O`, for which the AC50 was 73.5 µM (active).

As for `C=CCOC(=O)c1ccccc1C(=O)OCC=C`, the molecule was called inactive.

With `O=C(OCCCCCOC(=O)c1ccccc1)c1ccccc1`, the outcome was inactive.

As for `CCc1c(C(=O)NN2CCCCC2)nn(-c2ccc(Cl)cc2Cl)c1-c1ccc(Br)cc1`, the half-maximal activity concentration (AC50) is 61.6 µM (active).

As to `CC(C)c1ccc(C(=O)N=C(N)N)cc1S(C)(=O)=O`, the result was inactive.

As to `COc1cc(C=O)ccc1O`, the molecule was called inactive.

On to `C[Si]1(C)O[Si](C)(C)O[Si](C)(C)O[Si](C)(C)O1`, for which the result was inactive.

Regarding `CC1(C)NC(=O)NC1=O`, the result was inactive.

In the case of `C[C@]12C=CC(=O)C=C1CC[C@@H]1[C@@H]2C(=O)C[C@@]2(C)[C@H]1CC[C@]2(O)C(=O)CO`, the call was inactive.

For `CCCCC(CC)COC(=O)CC(C(=O)OCC(CC)CCCC)S(=O)(=O)O` (stereo not given), the half-maximal activity concentration (AC50) was 75.3 µM (active).

Turning to `CN1CCN(Cc2cc(-c3ccc4[nH]c(=O)oc4c3)co2)[C@@H](c2ccc(F)cc2)C1`, the molecule was classed as inactive.

For `Cc1ccc2ncccc2c1`, the molecule was classed as inactive.

Consider `CCCc1cc(=O)[nH]c(=S)[nH]1`, for which the outcome was inactive.

With `O=c1c(O)c(-c2ccc(O)c(O)c2)oc2cc(O)cc(O)c12`, the molecule was called inactive.

In the case of `CC(=O)OC/C=C(\C)CCC=C(C)C`, the molecule was called inactive.

Take `Cc1ccc(C(C)C)c(O)c1`: the outcome was inactive.

Consider `CCCCCCOCCO`, for which the molecule was classed as inactive.

In the case of `CCCCCCCCCCC`, the molecule was classed as inactive.

For the molecule `CCCCN(CCCC)CCCC`, the result was inactive.

Regarding `CCOC(=O)C(C)(C)Oc1ccc(Cl)cc1`, the call was inactive.

For the molecule `Cc1cccc([N+](=O)[O-])c1C`, the molecule was classed as inactive.

As for `CCCCCCCC=O`, the result was inactive.

Take `CC=Cc1ccc(O)c(OC)c1`: the outcome was inactive.

In the case of `NCCO`, the molecule was called inactive.

As for `CN1CCCC1=O`, the call was inactive.

As to `COc1ccc2c(c1)c(CC(=O)O)c(C)n2C(=O)c1ccc(Cl)cc1`, the result was inactive.

For the molecule `c1cc(-c2ccncc2)ccn1`, the molecule was called inactive.

As for `O=c1[nH]cc(F)c(=O)[nH]1`, the result was inactive.

As for `CCCCCCCCCCCCCO`, the molecule was classed as inactive.

Regarding `CNCc1cc(F)ccc1Oc1ccc(Cl)c(Cl)c1`, the AC50 is 81.7 µM (active).

On to `C1CCC(SSC2CCCCC2)CC1`, for which the call was inactive.

With `CCCCCCC(=O)OCC`, the molecule was called inactive.
